SMILES strings stand for the structures. Activity calls are given as the source filed them.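 How the source made its calls, unless noted: active means inhibition of the reporter signal at or above 50%; inactive means inhibition below 50%.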

This is an account of results in PubChem BioAssay.

The nature of test [1]: inhibitors of TNFa-induced NFkB p65 translocation, primary screen, imaging, HUVEC, MLSMR starter and 10KST1 sets (AID 438;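 active means inhibition above 20% together with a positive visual image hit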;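 further: compound added about 3h40 before a 20 min TNFalpha stimulation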;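 on inhibition: signal is the nuclear over cytoplasmic p65 intensity ratio per well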). The settings on record: HUVEC TNFa-induced p65 nuclear translocation; cell count: measured here: nuclei count (cytotoxicity indicator), at 2.08 µM; inhibition: at 2 µM, stronger effect = higher value, 0% TNFa-plus-vehicle, 100% no-TNFa wells.
Test [2] can be described thus: inhibitors of mutant huntingtin aggregation, primary screen, imaging, exon1htt(103Q)mCFP cells, high-content imaging (AID 483;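 active means visual image review flags a hit and inhibition of aggregation exceeds 20%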;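 further: compound exposure lasted 3 days before fixation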;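 on nuclei count: percent of the per-plate median nuclei count of sample wells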). Particulars: exon1htt(103Q)mCFP cell line, aggregate imaging, at 2 µM; inhibition of aggregation: stronger effect = higher value; nuclei count: measured here: cell count, toxicity.
The nature of test [3]: inhibitors of E-selectin induction by TNFa, primary screen, imaging, HUVEC, immunofluorescence, MLSMR starter and 10KST1 sets (AID 487;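 active means visually confirmed hit in the image check and inhibition above 20%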;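 on inhibition: signal is fraction of cell area covered by stained E-selectin grains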;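 on nuclei count: 100% = median nuclei count of all wells on the same plate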). Particulars: HUVEC TNFalpha-induced E-selectin immunofluorescence imaging, at 2 µM; inhibition: stronger effect = higher value; nuclei count: measured here: cell number, toxicity.
Test [4] addresses Voltage-gated potassium channel subunit beta-2 (Rattus norvegicus) (UniProt P62483). The test can be described thus: KvBeta enzyme negative modulators, primary screen, biochemical, NADPH fluorescence (AID 622;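 active means fluorescence slope higher than the sample average by over 3 SD, cut at about -0.22 in these data, passing the limit was not always enough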;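 further: slope of raw intensity against log time taken from 70 to 1610 s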). Particulars: recombinant KvBeta, 4-cyanobenzaldehyde reduction, at 10 µM, stronger effect = higher value.
The target is the same in test [5]. Briefly: KvBeta positive modulators, primary screen, biochemical, NADPH fluorescence (AID 623;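 active means NADPH fluorescence slope more negative than the mean of all samples by about 3 SD, 99.7% confidence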;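 further: fluorescence intensity change per second fitted from 20 to 320 s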). Particulars: Recombinant KvBeta, NADPH fluorescence decrease slope, 10 min; at 10 µM; stronger effect = lower value.
Test [6] addresses Alpha-2C adrenergic receptor (Homo sapiens) (UniProt P18825). Briefly: modulators of alpha2C/GIRK thallium flux, primary screen, cell-based, HEK293 alpha2C/GIRK1/2 (AID 624;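 active means fluorescence slope after compound addition differing from the mean of all screened samples at 99.7% confidence, in either direction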;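 further: slope of fluorescence ratio to pre-addition baseline per second over 15 to 24 s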). Particulars: thallium flux BTC fluorescence, at 10 µM, actives lie on both sides.
The nature of test [7]: inhibitors of Sendai virus-induced IRF3 signaling, primary screen, TLR/RLR signaling modifier project, cell-based, Sendai virus stimulus, luciferase, 10K MLSCN set (AID 602276;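 active means inhibition at or above 50% at 10 µM; inactive means inhibition below 50%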;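 further: firefly luciferase from ISG56 promoter only with Renilla not read in this screen; 0% = Sendai virus plus DMSO and 100% = medium plus DMSO without virus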). Particulars: HEK293 RL24 IRF3 luciferase reporter, at 10 µM, stronger effect = higher value.
Test [8] can be described thus: inhibitors of poly I:C-induced TLR3 signaling, primary screen, cell-based, poly I:C stimulus, luciferase, 10K MLSCN set (AID 602277). The settings on record: HEK293-TLR3 RL24 IRF3 luciferase reporter, at 10 µM, stronger effect = higher value. A general note: A reporter such as luciferase makes a cellular process visible.

Voltage-gated potassium channel subunit beta-2 (Rattus norvegicus), sequence (P62483 whole entry, looked up): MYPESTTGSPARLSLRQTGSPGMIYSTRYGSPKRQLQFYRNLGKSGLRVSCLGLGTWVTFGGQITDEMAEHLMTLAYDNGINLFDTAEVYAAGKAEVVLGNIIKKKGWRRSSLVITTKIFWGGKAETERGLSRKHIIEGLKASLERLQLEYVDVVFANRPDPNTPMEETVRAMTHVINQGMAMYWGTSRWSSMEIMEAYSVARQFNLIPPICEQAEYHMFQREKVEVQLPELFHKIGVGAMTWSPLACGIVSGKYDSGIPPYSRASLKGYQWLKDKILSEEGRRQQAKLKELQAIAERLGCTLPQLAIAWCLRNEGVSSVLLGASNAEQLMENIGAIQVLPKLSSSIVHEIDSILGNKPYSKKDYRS
Alpha-2C adrenergic receptor (Homo sapiens), sequence (P18825 whole entry, looked up): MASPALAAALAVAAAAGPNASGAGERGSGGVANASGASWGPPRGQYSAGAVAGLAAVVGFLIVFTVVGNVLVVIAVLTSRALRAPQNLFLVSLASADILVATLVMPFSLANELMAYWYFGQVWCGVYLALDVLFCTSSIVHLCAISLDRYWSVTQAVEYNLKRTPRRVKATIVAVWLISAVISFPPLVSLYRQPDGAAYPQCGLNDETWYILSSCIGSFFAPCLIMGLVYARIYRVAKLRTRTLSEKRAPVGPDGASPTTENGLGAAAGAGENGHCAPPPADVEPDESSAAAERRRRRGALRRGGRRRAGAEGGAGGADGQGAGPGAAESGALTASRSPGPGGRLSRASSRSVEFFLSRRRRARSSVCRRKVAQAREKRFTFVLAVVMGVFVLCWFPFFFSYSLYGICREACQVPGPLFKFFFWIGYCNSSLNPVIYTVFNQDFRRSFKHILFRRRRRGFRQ

By inhibition is commonly meant the change of the read-out against control, counted positive when it falls. As for `COc1ccc(-c2ccc(-c3nnn(CC(C)=O)n3)cc2)cc1`, the cell count in test [1] came out at 277. Moreover, the inhibition in test [1] was -6.2% (inactive); in test [3] it was -65% (inactive); in test [7], -41% (inactive); in test [8], -130% (inactive). In test [2], the inhibition of aggregation was -10.7% (inactive). Besides, the nuclei count in test [2] amounted to 111%; in test [3], 130%. The fluorescence slope in test [4] was -0.516 (inactive). Also, the NADPH fluorescence slope in test [5] is -4.2e-05 (inactive). The slope in test [6] is 0.00693 (inactive).
In the case of `Cc1c(C(=O)Nc2ccncc2)oc2c1C(=O)CC(C)(C)C2`, the cell count in test [1] stood at 254. For the same molecule, the inhibition in test [1] is 9.6% (inactive); in test [3], -44.5% (inactive); in test [7], 7.94% (inactive); in test [8] it was -3.33% (inactive). The inhibition of aggregation in test [2] is 18.9% (inactive). In addition, the nuclei count in test [2] came out at 85.4%; in test [3], 97.2%. For the same molecule, in test [4], the fluorescence slope was -0.408 (inactive). Besides, the NADPH fluorescence slope in test [5] is -2.8e-05 (inactive). Besides, in test [6], the slope is 0.00527 (inactive).
Consider `CCN(CC)CCn1c(OC)cc(=O)[nH]c1=O`, for which, in test [1], the cell count was found to be 411. In addition, the inhibition is 5.3% (inactive) in test [1], -137% (inactive) in test [3], 10.7% (inactive) in test [7] and 18.4% (inactive) in test [8]. Also, the inhibition of aggregation in test [2] was -27.5% (inactive). Also, the figures for the nuclei count in test [2] and in test [3] were 108% and 114%, respectively. The fluorescence slope in test [4] was -0.503 (inactive). Moreover, in test [5], the NADPH fluorescence slope is 1.6e-06 (inactive). Further, in test [6], the slope was 0.00433 (inactive).
Regarding `CCCn1nc(CC(=O)O)c2ccccc2c1=O`, in test [1], the cell count amounted to 468. In addition, the inhibition in test [1] is -12.3% (inactive); in test [3] it was -10.6% (inactive); in test [7], 16.7% (inactive); in test [8] it was 16.8% (inactive). In addition, the inhibition of aggregation in test [2] is 18.8% (inactive). Further, the results for the nuclei count in test [2] and in test [3] were 123% and 119%, respectively. For the same molecule, the fluorescence slope in test [4] was -0.426 (inactive). For the same molecule, the NADPH fluorescence slope in test [5] is -3.1e-05 (inactive). Moreover, in test [6], the slope was 0.00533 (inactive).
In the case of `CS(=O)(=O)N(Cc1ccco1)CC(O)Cn1c2ccccc2c2ccccc21` (centres undefined), the cell count in test [1] was 314. Further, the inhibition in test [1] was 3.3% (inactive); in test [3], -16.4% (inactive); in test [7], 13.7% (inactive); in test [8] it was 35.1% (inactive). Besides, the inhibition of aggregation in test [2] was 3.9% (inactive). Further, the values for the nuclei count in test [2] and in test [3] were 103% and 97.9%, respectively. For the same molecule, in test [4], the fluorescence slope was -0.388 (inactive). Besides, in test [5], the NADPH fluorescence slope was 1.5e-05 (inactive). For the same molecule, the slope in test [6] is 0.00353 (inactive).
As to `Cc1oc(-c2ccccc2F)nc1CS(=O)(=O)CC(=O)NCCCN1CCc2ccccc2C1`, the cell count in test [1] is 649. For the same molecule, the inhibition is 11% (inactive) in test [1], 27.9% (inactive) in test [3], 10.5% (inactive) in test [7] and 18.8% (inactive) in test [8]. The inhibition of aggregation in test [2] is 16.1% (inactive). Also, the nuclei count in test [2] came out at 68.5%; in test [3] it was 108%. The fluorescence slope in test [4] was -0.508 (inactive). In addition, the NADPH fluorescence slope in test [5] is -5.3e-07 (inactive). The slope in test [6] is 0.00532 (inactive).
With `CCS(=O)(=O)N1CCC(C(=O)NCCc2ccc(C)cc2)CC1`, the cell count in test [1] is 646. Further, the inhibition is -10.6% (inactive) in test [1], -178% (inactive) in test [3], -2.06% (inactive) in test [7] and 10.2% (inactive) in test [8]. The inhibition of aggregation in test [2] is 2.7% (inactive). Besides, the figures for the nuclei count in test [2] and in test [3] were 81.2% and 136%, respectively. Also, in test [4], the fluorescence slope is -0.596 (inactive). The NADPH fluorescence slope in test [5] is 1.4e-05 (inactive). In addition, the slope in test [6] was 0.00666 (inactive).
On to `c1coc(-c2nnc(NC3=NCCC3)o2)c1`, for which the cell count in test [1] is 527. The inhibition in test [1] was -5.3% (inactive); in test [3], -80.8% (inactive); in test [7], -15.4% (inactive); in test [8], -42.4% (inactive). Moreover, in test [2], the inhibition of aggregation was 6.6% (inactive). Besides, the values for the nuclei count in test [2] and in test [3] were 98.8% and 162%, respectively. Further, the fluorescence slope in test [4] was -0.526 (inactive). In addition, the NADPH fluorescence slope in test [5] was 2.5e-05 (inactive). For the same molecule, the slope in test [6] was 0.0054 (inactive).
On to `O=C1NC(Nc2ccccn2)(C(F)(F)F)C(=O)N1c1ccc(F)cc1` (centres undefined), for which, in test [1], the cell count came out at 483. For the same molecule, the inhibition in test [1] is -1.9% (inactive); in test [3] it was -79.1% (inactive); in test [7] it was 13.9% (inactive); in test [8], 6.37% (inactive). In test [2], the inhibition of aggregation is -9.8% (inactive). For the same molecule, the nuclei count in test [2] was found to be 110%; in test [3], 111%. The fluorescence slope in test [4] was -0.582 (inactive). Besides, the NADPH fluorescence slope in test [5] is -4.6e-05 (inactive). The slope in test [6] is 0.00277 (inactive).
Regarding `COc1ccccc1NC(=O)C1=C(C)Nc2nc(CCCO)nn2C1c1cccnc1` (centres undefined), the cell count in test [1] amounted to 318. The inhibition in test [1] was 1.6% (inactive); in test [3] it was -30.7% (inactive); in test [7], 6.83% (inactive); in test [8] it was 5.25% (inactive). Moreover, in test [2], the inhibition of aggregation was 10.7% (inactive). Moreover, the nuclei count in test [2] stood at 102%; in test [3], 114%. In test [4], the fluorescence slope is -0.631 (inactive). In addition, the NADPH fluorescence slope in test [5] is -3.9e-05 (inactive). Also, the slope in test [6] was 0.00626 (inactive).
Take `CCc1cccc2c(=O)c(C(=O)N3CCCCCC3)c[nH]c12`: in test [1], the cell count turned out to be 538. Moreover, the inhibition in test [1] is -26.5% (inactive); in test [3], -31% (inactive); in test [7], 4.31% (inactive); in test [8], -4.51% (inactive). Also, in test [2], the inhibition of aggregation is 7.9% (inactive). Besides, the nuclei count in test [2] worked out at 87.7%; in test [3], 94.3%. Moreover, the fluorescence slope in test [4] is -0.513 (inactive). Also, the NADPH fluorescence slope in test [5] is -5.1e-05 (inactive). The slope in test [6] was 0.0048 (inactive).
Consider `COc1ccc(-c2nc(CSCC(=O)NCc3ccc4c(c3)OCO4)c(C)o2)cc1OC`, for which the cell count in test [1] was 477. For the same molecule, the inhibition is -3.3% (inactive) in test [1], -83% (inactive) in test [3], 9.89% (inactive) in test [7] and 20.1% (inactive) in test [8]. For the same molecule, the inhibition of aggregation in test [2] was 16.1% (inactive). Moreover, the nuclei count was 104% in test [2] and 114% in test [3]. Also, the fluorescence slope in test [4] was -0.43 (inactive). The NADPH fluorescence slope in test [5] is -5.4e-05 (inactive). The slope in test [6] was 0.00553 (inactive).
`Cc1cc(-n2c(C)cc(C(=O)CSc3nnnn3-c3ccc(Cl)cc3)c2C)no1`: the cell count in test [1] was determined as 415. Also, the inhibition in test [1] was 4.2% (inactive); in test [3], -55.8% (inactive); in test [7], 9.68% (inactive); in test [8] it was 13.2% (inactive). The inhibition of aggregation in test [2] was 2.2% (inactive). Moreover, the nuclei count in test [2] amounted to 94%; in test [3], 109%. Besides, in test [4], the fluorescence slope is -0.403 (inactive). Besides, the NADPH fluorescence slope in test [5] was -3.2e-05 (inactive). The slope in test [6] is 0.00589 (inactive).
Regarding `Cc1nc2ccc(C(=O)c3ccccc3)cc2[nH]1`, the cell count in test [1] is 411. For the same molecule, the inhibition in test [1] is 7.2% (inactive); in test [3], -8.7% (inactive); in test [7], -30.7% (inactive); in test [8], -56.7% (inactive). For the same molecule, in test [2], the inhibition of aggregation is 18.6% (inactive). Moreover, the nuclei count was 69.6% in test [2] and 105% in test [3]. Also, the fluorescence slope in test [4] is -0.389 (inactive). In addition, the NADPH fluorescence slope in test [5] is 2.4e-05 (inactive). In addition, in test [6], the slope was 0.00371 (inactive).
